Most compounds without a hit are left out; they make up all but 4.6% or so of the library.
Cav32 inh: inhibitors of human Cav3.2 T-type calcium channel | Cav3.2-expressing cells, Fluo-4 calcium fluorescence FDSS; active compounds read low | O95180 | 4% of 100,000 active | B-score at 10 µM;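 active = single-dose well whose peak fluorescence ratio is a statistical outlier from its plate by either plate-standardised score or position-corrected B-score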
sEH act: increases human soluble epoxide hydrolase activity. P34913. purified human sEH enzymatic activity, activator screen. activation, % at 2 µM. 0.04% of 91,000 active. AID 717; in the data active = activation above about 37%
sEH inhibitor: blocks human soluble epoxide hydrolase activity; recombinant human sEH enzymatic activity assay; inhibition, % at 2 µM; 0.34% of 91,000 active; AID 707; in the data active = inhibition above about 80%
NFkB transloc inh: blocks IL-1B driven NFkB nuclear translocation in HUVEC cells; AID 796; inhibition, % at 2 µM; HUVEC IL-1B NFkB p65 nuclear translocation imaging; 0.43% of 94,000 active;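 active = inhibition above about 30% together with a positive call from visual inspection of the well image, limit read from the data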;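 note: nuclear over cytoplasmic p65 intensity ratio measured by imaging; 0% = IL-1B stimulated DMSO wells and 100% = unstimulated DMSO wells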
IL1B cytotox: toxic to HUVEC cells under IL-1B stimulation. HUVEC cell count loss, Hoechst imaging, IL-1B stimulated. cell count reduction, % at 2 µM. 0.41% of 94,000 active;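 active = cell count reduction more than 3 SD above the screen-wide mean, cut at about 70% in these data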;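 note: normalized per plate to untreated control cells as the no-loss baseline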
NFkB transloc pot: enhances IL-1B driven NFkB nuclear translocation | HUVEC IL-1B NFkB p65 nuclear translocation imaging | activation, % at 2 µM | 0.3% of 94,000 active | AID 819;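 active = activation above 40%, about the mean plus 3 SD, also judged a hit on visual image review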;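 note: percent activation is computed from the nuclear over cytoplasmic p65 intensity ratio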
* = called active by the depositor; / = no result given.

SMILES	Cav32 inh	sEH act	sEH inhibitor	NFkB transloc inh	IL1B cytotox	NFkB transloc pot
Cc1ccc(NC(=O)NCCCc2ccccc2)cc1	-1	-83	83*	6	-27	-6
Cc1ccc(S(=O)(=O)N(CC(=O)N2CCN(c3ccccc3F)CC2)C2CCCCC2)cc1	-4.7*	-9	9	-4	3	4
CCc1ccc(C(=O)/C=C/c2ccc([N+](=O)[O-])o2)cc1	-1.3	18	-19	44*	-18	-44
O=C(CCSc1ccc(Cl)c(Cl)c1)NC12CC3CC(CC(C3)C1)C2	-5.9*	-49	49	-15	-64	15
CCOC(=O)c1cccc(NC(=O)CN(c2ccc(OC)cc2)S(=O)(=O)c2c(C)noc2C)c1	-4.9*	/	/	-39	-18	39
O=C(C(Cc1ccccc1)n1cccc1)N1CCc2ccccc21 (centres undefined)	-6.2*	/	/	/	/	/
CC(=O)N(CCC(c1ccccc1)c1ccco1)Cc1cccs1 (centres undefined)	-7.4*	/	/	-11	-15	11
Cc1cc(C)n2c(SCc3ccccc3Cl)nnc2n1	-1.1	-7	7	31*	27	-31
CCOC(=O)N1CCN(c2c(N3CCN(c4cccc(C(F)(F)F)c4)CC3)c(=O)c2=O)CC1	0.89	-5	6	5	-1	-5
Cc1ccc(C(=O)c2cc([N+](=O)[O-])ccc2N2CCOCC2)c(C)c1	-2	-4	2	96*	88*	-96
C=C(C)C(=O)OC1(C(F)(F)F)Oc2cc(C)ccc2NC1=O (centres undefined)	0.026	41*	-41	-4	0	4
Cc1ccc(Cn2c(NCCc3ccccc3)nc3c2c(=O)n(C)c(=O)n3C)cc1	-0.25	-14	13	-13	-34	13
O=C(Nn1c(O)c(C=C2N=c3ccccc3=N2)sc1=S)c1ccccc1	-0.51	-24	24	-17	88*	17
COc1ccc(C(=O)c2ccc(OC)c(OC)c2)cc1OC	-0.15	-10	12	1	9	1
CCn1cc(C(=O)NC2CCC(C)CC2)c(=O)c2cc(S(=O)(=O)N3CCCCC3)ccc21 (centres undefined)	-7.2*	-72	72	0	8	0
COc1ccc(C(c2nnnn2Cc2ccccc2)N2CCN(c3nc4ccccc4s3)CC2)cc1 (centres undefined)	-4.8*	/	/	/	/	/
O=C(Cn1nnc(-c2cccs2)n1)N1c2ccccc2Sc2ccc(C(F)(F)F)cc21	-5.4*	-1	1	8	4	-8
CCOC(=O)c1cnn(-c2ccccc2)c1-n1cccc1C(=O)C(=O)Nc1ccc(OC)cc1	-3.3	16	-17	-9	94*	9
COCCNc1nc(SCc2ccccc2)nc2sc3c(c12)CCC3	-4.5*	-2	3	-2	-23	2
O=S(=O)(c1ccc(Cl)cc1)c1ccccn1	0.36	6	-4	7	8	-7
Cc1ccc(NC(=S)NCC2CCCO2)cc1 (centres undefined)	0.6	-25	21	-11	-1	11
O=C(CCc1nc(-c2ccccc2)c(-c2ccccc2)o1)OCc1ccc(Br)cc1	-3.5	11	-12	6	-1	-6
O=C(C1CC1)N1CCc2cc(Br)cc(S(=O)(=O)NCC3COc4ccccc4O3)c21 (centres undefined)	-4.1*	/	/	/	/	/
CCc1cccc(NC(=O)CCSCCC(=O)Nc2cccc(CC)c2)c1	-7.5*	-50	50	-26	-13	25
CC(C)NC(=O)CCCOc1ccc(Cl)cc1Cl	-0.45	-8	5	-24	4	24
SMILES	Cav32 inh	sEH act	sEH inhibitor	NFkB transloc inh	IL1B cytotox	NFkB transloc pot
Cc1cc(C(=O)NCC(=O)OC(C(=O)Nc2cc(C(F)(F)F)ccc2Cl)c2ccccc2)ccc1[N+](=O)[O-] (centres undefined)	-9*	6	-8	-16	-2	16
O=C(NCC1CCCO1)c1ccc(N2CCCCC2)nc1 (centres undefined)	-0.6	/	/	-2	8	2
O=C1c2ccccc2C2NC(=O)C3(CCCCC3)N12 (centres undefined)	1	/	/	/	/	/
CC(C)Cn1c2c(c(O)c(C(=O)Nc3ccc(F)cc3)c1=O)CCCC2	0.0056	/	/	2	5	-2
CN(C)c1oc(-c2ccccc2Cl)nc1S(=O)(=O)c1ccccc1	-6.3*	-14	13	5	-7	-5
CCOc1ccc2[nH]c(=O)c(C(c3nnnn3Cc3ccco3)N3CCC(C)CC3)cc2c1 (centres undefined)	/	11	-7	-20	0	21
c1cc(CN2CCCCC2)cc(OCCCNc2nc3ccccc3s2)c1	-4.3*	/	/	/	/	/
COCCn1c(Sc2ccccc2)nc2c1c(=O)[nH]c(=O)n2C	0.31	/	/	7	9	-7
Oc1sc(C=Nc2ccccc2)c2ccccc12	-5.1*	-7	10	-8	-19	8
COCCN1Cc2cccc(C(=O)NCc3ccccn3)c2C1=O	-0.069	-3	4	1	-5	-1
COc1ccc(C2NC(=O)NC(c3ccccc3)=C2c2nc3ccccc3s2)cc1 (centres undefined)	-5.8*	12	-10	3	-9	-3
CCOC(=O)N1CCN(C(=O)c2ccccc2Oc2ccccc2)CC1	/	3	-3	-11	-17	11
CCOC(=O)C(=Cc1ccc(-c2ccsc2C(=O)OC)o1)C(=O)OCC	-1.9	1	-2	-27	-12	27
CC(C)Sc1nc2c(c(=O)n(C)c(=O)n2C)n1Cc1ccc(Cl)cc1	-4.5*	-6	5	-21	-40	21
O=C(CSc1ccccc1)Nc1ccc(N2CCOCC2)cc1	1	-8	8	10	11	-10
Cc1onc(-c2ccccc2)c1C(=O)Nc1sc2c(c1C#N)CCC(C)C2 (centres undefined)	-1	0	0	-19	2	19
O=C(Cn1nc(Cc2cccnc2)c2ccccc2c1=O)N1CCN(c2ccccn2)CC1	-3.3*	/	/	3	3	-3
Cn1c(Cc2cccs2)nnc1SCC(=O)N1CCCc2ccccc21	0.78	1	1	0	11	0
OC(COCc1ccccc1)CN1CCN(c2ccccc2F)CC1 (centres undefined)	1.2	-25	24	-20	-24	20
C=CCOC(=O)C1=C(C)NC(=S)NC1/C=C/c1ccccc1 (centres undefined)	-5.4	2	-1	-5	-7	5
O=C(Cc1cccs1)Nn1c(Cc2cccs2)nc2ccccc2c1=O	0.61	/	/	/	/	/
COc1ccc(C2C(C(=O)Nc3ccccc3)=C(C)N=C3SCC(=O)N32)cc1 (centres undefined)	-9.9*	3	3	-31	-19	31
Cc1n[nH]c(=S)c2nn(-c3ccccc3F)c(C)c12	/	6	-4	-10	-15	10
O=C(CSCc1ccccc1)Nc1cccc(C(=O)Nc2ccccc2C(=O)O)c1	-4	-4	6	-1	-36	1
